ABCB6 inh MLPCN – human ABCB6 transporter inhibition; AID 602162; Q9NP58; 360,000 compounds, 0.19% hits; K562-ABCB6 porphyrin accumulation, flow cytometry, 1 h; active compounds read low; fluorescence ratio to DMSO, % at 10 µM;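 active = fluorescence ratio to DMSO below 75%, the collection mean minus 3 SD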;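 also: signal is porphyrin accumulated inside mitochondria; lower ratio means ABCB6 inhibition with less porphyrin fluorescence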
Target sequence (Q9NP58 whole entry, looked up): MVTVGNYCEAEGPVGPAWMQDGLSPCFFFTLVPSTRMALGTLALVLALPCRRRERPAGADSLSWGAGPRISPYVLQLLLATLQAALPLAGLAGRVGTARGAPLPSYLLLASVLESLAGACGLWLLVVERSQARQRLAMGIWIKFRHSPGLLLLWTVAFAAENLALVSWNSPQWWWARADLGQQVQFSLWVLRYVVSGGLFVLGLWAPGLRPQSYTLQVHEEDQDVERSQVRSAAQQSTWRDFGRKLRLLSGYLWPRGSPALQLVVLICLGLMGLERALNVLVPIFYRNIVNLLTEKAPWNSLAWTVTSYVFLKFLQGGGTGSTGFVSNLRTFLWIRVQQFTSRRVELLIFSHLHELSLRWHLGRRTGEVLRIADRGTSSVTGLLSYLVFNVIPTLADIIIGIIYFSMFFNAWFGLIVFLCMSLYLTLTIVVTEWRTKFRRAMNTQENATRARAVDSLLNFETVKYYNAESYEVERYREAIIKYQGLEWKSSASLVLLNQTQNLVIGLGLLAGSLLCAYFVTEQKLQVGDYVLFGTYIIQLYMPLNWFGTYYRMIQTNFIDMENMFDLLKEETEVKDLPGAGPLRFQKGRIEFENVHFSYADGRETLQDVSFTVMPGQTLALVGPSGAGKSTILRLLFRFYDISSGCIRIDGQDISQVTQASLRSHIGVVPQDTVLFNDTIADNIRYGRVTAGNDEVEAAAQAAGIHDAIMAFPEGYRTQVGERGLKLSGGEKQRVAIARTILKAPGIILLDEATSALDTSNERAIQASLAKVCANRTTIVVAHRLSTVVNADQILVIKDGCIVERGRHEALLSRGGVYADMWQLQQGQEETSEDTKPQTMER
PG9 binder – binds the HIV-1 gp120 antibody PG9 | 360,000 compounds, 0.43% hits | AID 624416 | inhibition, % at 6.7 µM | TR-FRET gp120-PG9 antibody binding; in the data active = inhibition above about 8.5%
Exocytosis inh – lytic granule exocytosis inhibition. TALL-104 LAMP-1 surface exposure, flow cytometry; cells stimulated with thapsigargin and PMA. inhibition, % at 10 µM. 360,000 compounds, 0.66% hits;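 active = inhibition above about 55%, limit read from the data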
rCAG binder – molecules binding r(CAG) RNA repeats; r(CAG) RNA repeat, TO-PRO-1 dye displacement fluorescence; inhibition, % at 3 µM; 370,000 compounds, 1.3% hits; AID 651821;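 active = inhibition above the plate cutoff, the mean of all test compounds on that plate plus 3 SD, cut at about 35% in these data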;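 also: higher means more dye released from RNA so lower well fluorescence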
A number is an active result; . = inactive; / = no result shown; ! = not confirmed by another sample. Compounds with a hit are over-represented: about 2.5% of the library has one in this group of screens.

SMILES | ABCB6 inh MLPCN | PG9 binder | Exocytosis inh | rCAG binder
COc1ccccc1OCC(=O)NNc1c2ccccc2nc2ccccc12 | . | . | 58.6 | .
COc1cccc(CN(C)C(=O)C2CC(=O)N(c3ccc4c(c3)OCCO4)C2)c1 (configuration not stated) | . | . | . | .
CN1CCN(Cc2nc3ccccc3c(=O)n2Cc2nc(-c3ccc4ccccc4c3)cs2)CC1 | . | . | 64.8! | .
CCOc1ccc(S(=O)(=O)N2CCCC(C(=O)NCc3cccnc3)C2)cc1 (configuration not stated) | . | . | . | .
Cc1oc2cc([N+](=O)[O-])c(O)c([N+](=O)[O-])c2c1C(=O)c1ccc(Cl)cc1 | . | . | . | 35.6
O=C(CCNS(=O)(=O)c1ccc(OC(F)(F)F)cc1)N1CCN(S(=O)(=O)c2cccc(F)c2)CC1 | . | . | . | .
CCOC(=O)C1=C(C(=O)OCC)C2N(Cc3ccc(C#N)cc3)c3ccccc3[C@@]23C[C@@H](C(=O)OC)N(S(=O)(=O)c2cccs2)C3=N1 (some centres not stated) | / | . | / | .
CC(NC(=O)[C@H](C)N1C(=O)N2CCc3c([nH]c4ccccc34)[C@@]2(C)C1=O)c1ccccc1 (some centres not stated) | . | . | . | .
O=C1/C(=C/Nc2ccc3c(c2)OCO3)CCc2ccccc21 | . | . | 98 | .
O=C1CCCc2oc3c(cc(NS(=O)(=O)c4ccc5c6c(cccc46)C(=O)N5)c4ccccc43)c21 | . | . | . | 45.9
N#Cc1c(N)nc(Sc2ccc(Cl)cc2)c(C#N)c1-c1ccccc1Cl | . | . | 79.4 | .
CC1=C(C(=O)OCCOC(C)C)C(c2cc3c(cc2Br)OCO3)C2=C(CCCC2=O)N1 (configuration not stated) | . | . | 100.2 | .
CCCCCCCCCCOC(=O)Cn1c(COc2ccccc2OC)[n+](C)c2ccccc21 | . | . | 88.8 | .
COc1cc(/C=C(/C#N)C(=O)Nc2ccccc2)ccc1OCc1ccc(C(=O)O)cc1 | . | . | . | 40
O=C(O)c1ccc(NC2=C(Cl)C(=O)c3ccccc3C2=O)cc1 | . | . | 70.5 | .
O=C1S/C(=C/c2ccc(N3CCOCC3)o2)C(=O)N1Cc1ccc(F)cc1 | . | . | 78 | .
N#CCc1ccc(OC(=O)c2ccncc2)cc1 | . | . | . | .
CSc1nsc2nc(=O)c(/C=C3\C=Nc4ccccc43)c(N)n12 | . | . | . | .
COc1ccc(/C=C2\Oc3cc(OCC(=O)N4CCC[C@H]4CO)ccc3C2=O)c(OC)c1 | . | / | . | /
C=CCN1C(=O)c2n[nH]c(COC)c2C1c1ccc(F)cc1 (configuration not stated) | / | . | / | .
CCOC(=O)c1c(NC(=O)CSc2nc3ccccc3[nH]2)sc2c1CC(C)(C)NC2(C)C | . | . | . | .
O=C(NN1CCCCCC1)c1ccccc1F | . | . | . | .
Cc1cccc(NC2=CC(=O)CC(C)(C)C2)c1C | . | . | . | .
CC(C)NC(=NCc1ccc(Cl)cc1Cl)Nc1ccccc1 | . | . | . | .
O=C1C(Br)=C(c2ccccc2)C(c2ccccc2)=C1c1ccccc1 | . | / | 106.0 | /
SMILES | ABCB6 inh MLPCN | PG9 binder | Exocytosis inh | rCAG binder
CCOC(=O)c1c(NC(=O)C2CCCCC2C(=O)O)sc2c1CCCCC2 (configuration not stated) | . | . | . | 44.8
O=C(CO)N/N=C/c1ccccc1F | . | . | . | 36.3
CCOC(=O)C1(CCOc2ccccc2)CCN(Cc2ccc(COC)o2)CC1 | . | . | . | .
COc1ccc(OC(=O)N2C/C(=C/c3ccccc3)C(=O)/C(=C\c3ccccc3)C2)cc1 | . | . | 61.6 | .
Cc1cc(C)c(S(=O)(=O)/N=C2/C=C(Sc3ncn[nH]3)C(=O)c3ccccc32)cc1C | . | . | 97.9 | 56.0
COc1ccc([C@H]2C=C(C(=O)O)O[C@@H](OCCCCO)C2)cc1 | . | . | . | .
CCN(CC)C(=O)CC[C@H]1CC[C@]2(CCCN(C(=O)c3ccco3)C2)O1 | / | / | / | .
CCN1C(=O)[C@H]2[C@@H](c3ccc(-c4ccc(F)cc4)c(OC)c3)N[C@@](Cc3ccccc3)(C(=O)OC)[C@H]2C1=O | . | . | . | .
Cc1cccc(NC(=O)CSc2nc3ccccc3c3nc(CCc4c(C)n[nH]c4C)nn23)c1 | . | . | . | .
CCN(CC)Cc1c(NC(=O)c2ccccc2)sc(C)c1C | . | . | . | .
Cc1nc(C)c(-c2csc(Nc3ccc(N)cc3)n2)s1 | . | . | . | .
Cc1ccc(NC(=O)[C@@H]2O[C@H](CO)[C@H](O)[C@H](O)[C@H]2O)cc1C(F)(F)F | . | . | . | .
COc1ccc(C(=O)NCc2ccc(-c3nc4ccccc4s3)cc2)cc1 | . | . | . | .
CCn1nc(NS(=O)(=O)c2ccc(F)cc2)c2cc3cccc(C)c3nc21 | . | . | . | 63
Cc1nc(NC(=O)C2CC2)sc1C(=O)Nc1ccccc1 | . | . | . | .
c1cc2c3c(cccc3c1)NC1(CCCCCC1)N2 | . | . | . | .
COc1ccc2cc(/C=C3\SC(=S)NC3=O)c(N3CCOCC3)nc2c1 | . | . | . | 64.5
COc1ccccc1CNC(=O)COC(=O)c1cc2ccccc2o1 | . | . | . | .
CN(C)c1ccc(Cc2cc3c(O)ccc(O)c3cc(Cc3ccc(N(C)C)cc3)c2=O)cc1 | . | . | 103.6 | 76.1
Cc1ccc(C(=O)N/N=C(\CC(C)C)c2ccccc2)cc1 | . | . | . | .
CC1CC(C)CN(CCCNS(=O)(=O)c2ccc3c(c2)oc(=O)n3C)C1 (configuration not stated) | . | . | . | .
CCOC(=O)c1c2c3c(c(Cl)ccc3[nH]c1=O)C(=O)c1ccccc1-2 | . | . | 92 | .
O=C(NCc1ccco1)c1ccccc1SCC(=O)N1CCCC1 | . | . | . | .
Cc1ccc(S(=O)(=O)Nc2nc3ccccc3nc2N2CCOCC2)cc1 | . | . | . | .
Clc1ccc(C2Nc3cccc4cccc(c34)N2)cc1 | . | . | . | .
SMILES | ABCB6 inh MLPCN | PG9 binder | Exocytosis inh | rCAG binder
O=C(Nc1ccccc1)c1nnsc1S(=O)c1ccc(Cl)cc1 (configuration not stated) | . | . | 60.3 | .
CCN1/C(=C/C=C/c2sc3ccccc3[n+]2CC)Sc2ccccc21 | . | / | 75.2 | /
O=C(COc1ccc2ccccc2c1)Nc1cccc(C(=O)Nc2ccccc2C(=O)O)c1 | . | . | . | 82.8
CCOc1ccccc1C(=O)N(Cc1ccc(C)o1)C1CCS(=O)(=O)C1 (configuration not stated) | . | . | . | .
COc1ccc(OC)c(S(=O)(=O)NCc2ccccc2)c1 | 68 | . | . | .
Cc1cccc(N2CCN(C(=O)c3[nH]c(C(F)(F)F)nc3-c3ccccc3)CC2)c1C | . | . | . | .
CCOC(=O)c1cnc2ccccc2c1NCCO | . | . | . | .
O=C(COc1ccccc1C(=O)c1cnn(-c2ccccc2)c1)Nc1ccc2ccccc2c1 | . | . | . | .
CCOC(=O)c1nc(NNC(=O)c2ccc([N+](=O)[O-])cc2)sc1C | . | . | . | 37
O=[N+]([O-])c1ccccc1-c1ccc(C(=S)N2CCCCC2)o1 | . | . | 65 | .
CN(C)CCC(=O)N1C/C(=C/c2ccccc2)C(=O)/C(=C\c2ccccc2)C1 | . | . | 67.8 | .

Screening data deposited in PubChem by several laboratories.
